Compound activity as filed in PubChem BioAssay.
Rows were chosen to be rich in hits. Some 1.5% of all compounds tested hit in one or more screens of this group.
APEX1 inh: blocks human APE1 abasic DNA cleavage; AID 2517; 0.35% of 350,000 active; recombinant APE1, TAMRA/BHQ-2 abasic DNA cleavage fluorescence; P27695; Potency, µM (top dose mostly 65.8 µM), inactives show at the highest dose activity change, negative = inhibition, actives largely listed as inhibitors;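 also: potency is read from the fitted curve at half-maximal effect; plate controls were vehicle for no effect and reference inhibitor for full effect; nearly all actives have a fitted effect of over 55% in size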
Target sequence (P27695 whole entry, looked up): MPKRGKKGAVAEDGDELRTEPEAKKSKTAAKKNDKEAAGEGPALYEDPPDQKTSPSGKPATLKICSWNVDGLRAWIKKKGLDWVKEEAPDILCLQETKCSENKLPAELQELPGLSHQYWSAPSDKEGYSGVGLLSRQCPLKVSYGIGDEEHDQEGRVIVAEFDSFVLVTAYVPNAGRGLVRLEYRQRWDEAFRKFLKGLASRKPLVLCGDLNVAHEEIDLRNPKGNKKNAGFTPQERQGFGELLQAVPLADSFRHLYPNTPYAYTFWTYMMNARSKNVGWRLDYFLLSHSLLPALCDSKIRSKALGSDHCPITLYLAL
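APE1 at 0.75 nM final was preincubated with compound 15 min at room temperature, then 50 nM double-stranded THF abasic-site substrate (5'-TAMRA/3'-BHQ-2) was added. Fluorescence (ex 525/em 598 nm) was read kinetically; third-minus-first read gave activity.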
RECQ1 inh-1: blocks DNA unwinding by human RECQ1; P46063; RECQ1 DNA unwinding, red fluorescence kinetic read; Potency, µM (titrated, usually from 57.3 µM), for the others: at the highest dose activity, negative = inhibition, usual class: inhibitors; 0.54% of 240,000 active;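 also: potency is read from the fitted curve at half-maximal effect; plate controls were vehicle for no effect and no enzyme for full effect; nearly all actives have a fitted effect of over 30% in size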
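RECQ1T1 50 nM; forked duplex (20 bp + 30-nt ss tails) 200 nM, ATP 2 mM final; pH 8.0, 2 mM MgCl2, 2.5 ug/ml poly(dI-dC); 15 min compound preincubation; discontinuous kinetic read over 2 h at RT.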
BLM helicase inh: blocks DNA unwinding by human BLM helicase. 0.2% of 350,000 active. Potency, µM (top dose mostly 56.1 µM), without a hit: at the highest dose activity change, negative = inhibition, actives largely listed as inhibitors. recombinant BLM DNA unwinding, fluorescence dequenching. P54132. AID 2528;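 also: potency is read from the fitted curve at half-maximal effect; plate controls were vehicle for no effect and no enzyme for full effect; nearly all actives have a fitted effect of over 35% in size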
PI5P4K alpha inh: inhibitors of human PI5P4K alpha. P48426. PI5P4Kalpha enzyme, ADP-Glo luminescence, 60 min; stronger effect = lower value. max response, %. 1.2% of 330,000 active. AID 652105; active = max response of -50% or lower; inconclusive = between -30% and -50%; inactive = -30% or higher; also: value at the top dose of about 77 µM
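Single end-point luminescence (ADP-Glo) quantified ADP from PI5P4Kalpha turnover; ATP 5 microM final, 1 h at RT, 0.1% CHAPS and 0.28 mM EGTA in HEPES pH 7.4.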
WRN inhibitor: inhibitors of human WRN helicase | Q14191 | Potency, µM (top dose mostly 114 µM), for inactives: at the top dose activity change, negative = inhibition, actives largely listed as inhibitors | 0.46% of 360,000 active | AID 651768 | WRN helicase unwinding, fluorescent forked duplex, kinetic; also: potency is read from the fitted curve at half-maximal effect; nearly all actives have a fitted effect of over 55% in size
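WRN at 20 nM final preincubated with compound 15 min at room temperature; reaction started with 100 nM fluorophore/quencher forked duplex oligonucleotide and 2 mM ATP final. Unwinding followed kinetically by red fluorescence (ex 525, em 598 nm).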
FEN1 inhibitor: inhibitors of human flap endonuclease 1; Potency, µM (top dose mostly 114 µM), inactives show at the top dose activity change, negative = inhibition, most hits filed as inhibitors; P39748; 0.35% of 390,000 active; Recombinant FEN1 flap cleavage, fluorescence, 15 min; also: potency is read from the fitted curve at half-maximal effect; nearly all actives have a fitted effect of over 65% in size
Target sequence (P39748 whole entry, looked up): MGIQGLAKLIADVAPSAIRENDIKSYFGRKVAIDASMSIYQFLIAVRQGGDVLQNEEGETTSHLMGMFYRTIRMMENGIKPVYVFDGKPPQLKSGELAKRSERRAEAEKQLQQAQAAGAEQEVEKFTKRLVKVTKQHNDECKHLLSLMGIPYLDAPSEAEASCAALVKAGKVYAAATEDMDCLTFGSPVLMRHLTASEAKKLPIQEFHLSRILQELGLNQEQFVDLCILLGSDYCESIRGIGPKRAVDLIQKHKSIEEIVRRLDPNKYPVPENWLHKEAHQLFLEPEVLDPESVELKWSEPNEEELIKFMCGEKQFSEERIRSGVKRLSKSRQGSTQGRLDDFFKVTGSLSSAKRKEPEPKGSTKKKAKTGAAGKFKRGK
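Read-out was taken twice, immediately and after 15 min, following addition of 50 nM substrate to 10 nM FEN1 that had sat with test compound for 15 min at room temperature. Curves came from a four-parameter Hill model.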
RECQ1 inh conf: confirmation of human RECQ1 helicase inhibitors. shares compounds with RECQ1 inh-1. 28% of 610 active. RECQ1 helicase DNA unwinding, fluorescence. Potency, µM (top dose mostly 229 µM), inactives show top-dose activity change, negative = inhibition, hits mostly inhibitors; also: potency is read from the fitted curve at half-maximal effect; nearly all actives have a fitted effect of over 45% in size
RECQ1 ADP FP: ADP displacement flagged in RECQ1 inhibitor counter-screen | shares compounds with RECQ1 inh-1 | ADP fluorescence polarization displacement counterscreen | Potency, µM (highest dose often 228 µM), for inactives: at the highest dose activity change, negative = inhibition, usual class: inhibitors | 27% of 530 active | AID 2711; also: potency is read from the fitted curve at half-maximal effect; nearly all actives have a fitted effect of over 45% in size
RECQ1 inh-2: blocks human RECQ1 DNA unwinding | shares compounds with RECQ1 inh-1 | recombinant RECQ1 DNA unwinding, red fluorescence | Potency, µM (doses to about 119 µM), inactives show at the highest dose activity, negative = inhibition, hits mostly inhibitors | 15% of 1,100 active | AID 504841; also: potency is read from the fitted curve at half-maximal effect; nearly all actives have a fitted effect of over 50% in size
* marks the source's active call; other numbers are inactive results; i = inactive; ? = inconclusive; · = no result shown; ! = a repeat was not active; [ ] = dose if it differs, or a comment. Unless noted, calls follow the shape of the dose curve; as a rule, active = well fitted curve in the direction sought with a large enough effect; inconclusive = small, poorly fitted or top-dose-only effect, or another doubt; inactive = no such curve, though single readings can be large; an effect the other way counts as inactive or inconclusive. Unless noted, % is scaled to controls: 0 for no effect and ±100 for the full control effect.

SMILES	APEX1 inh	RECQ1 inh-1	BLM helicase inh	PI5P4K alpha inh	WRN inhibitor	FEN1 inhibitor	RECQ1 inh-2	others
O=C(NC(Cc1c[nH]c2ccccc12)C(=O)O)/C(=C/c1ccc(F)cc1)NC(=O)c1ccccc1 (configuration not stated)	0%	-3%	-4%	1	-4%	17%	·	RECQ1 inh conf=9%;RECQ1 ADP FP=0%
Cc1ccc(C(=O)/C=C/N(C)C)o1	0%	0%	-9%	-1	-3%	-8%	·
COc1ccc(N2C(=O)c3ccccc3NC2c2ccc(OC)c(COc3ccc(NC(C)=O)cc3)c2)cc1 (configuration not stated)	·	·	·	·	·	-19%	·
Cc1ccc(CNC(=O)C2CCN(S(=O)(=O)c3cccs3)CC2)o1	17%	?	0%	·	-17%	0%	-16%
COc1ccc(NC(=O)CSc2nc3ccsc3c(=O)n2CCCCCC(=O)O)cc1	-1%	-1%	3%	1	-12%	3%	·	RECQ1 inh conf=?;RECQ1 ADP FP=13%
O=C(CCc1ccc(O)cc1)c1c(O)cc(O)cc1O	-6%	13µM*!	-15%	-69*	-3%	?	-13%
Cc1ccc(N(CC(=O)N2CCN(c3cc(C)ccc3C)CC2)S(=O)(=O)c2c(C)nn(C)c2C)cc1	·	·	-14%	·	·	?	·
Cc1cc(C(=O)c2ccccc2)cc(C)c1O	·	·	·	5	37%	7%	·
COc1ccc(C(=O)N2CCc3cc(OC)c(OC)cc3C2COc2ccc3c(C)cc(=O)oc3c2)c(OC)c1 (configuration not stated)	·	·	-7%	·	·	10%	·
Clc1cccc(C(c2ccc3nc[nH]c3c2)n2ccnc2)c1 (configuration not stated)	·	·	1%	·	·	·	·
COc1ccc2oc(-c3ccc(C)c(NC(=O)c4cccnc4)c3)nc2c1	·	·	0%	·	·	-10%	·
O=C(O)C1(C(=O)O)CCC1	5%	·	·	-4	0%	-5%	·
O=C(NCc1ccco1)c1ccc(S(=O)(=O)N2CCCCC2)cc1	6%	-6%	-1%	-2	-10%	-14%	·
CCc1ccc(NS(=O)(=O)c2ccc3[nH]cc(C(=O)NCCCOC(C)C)c(=O)c3c2)cc1	·	·	-2%	·	·	-10%	·
CCc1ccc(CNC(=O)c2sc3ncccc3c2-n2c(C)ccc2C)cc1	·	·	-5%	·	·	-5%	·
COc1ccc(-n2c(C)cc(/C=C/c3nc(O)c([N+](=O)[O-])c(=O)[nH]3)c2C)cc1	?	?	-25%	-52*	-16%[57.1 µM]	?	?
O=C(CSc1c2c(nc3ccccc13)CCCC2)NCc1ccco1	8%	14µM*	-1%	2	1%	19%	-1%	RECQ1 inh conf=-7%[114 µM];RECQ1 ADP FP=?
CCCCCC1NC(=O)NC1CCCCCC(=O)O (configuration not stated)	-7%	-16%	-1%	-4	10%	-3%	·
COc1ccc2c(c1)CC/C(=C\c1ccc(OC)c(Cn3nc(C)cc3C)c1)C2=O	-3%	35µM*	-12%	5	?	?	?
O=C1CSC(=S)N1Cc1cccnc1	?	25µM*	-6%	-18	-9%[57.1 µM]	-16%	?
CCC1=NN2C(=N)/C(=C\c3cccn3-c3ccc(OC)cc3)C(=O)N=C2S1	-6%	i	-12%	-2	-3%	-29%	·
COc1cccc(SCc2noc(C(=O)NC(C)C)c2C(=O)O)c1	1%	-1%	0%	-1	0%	17%	·
COc1cc(C(=O)NC2CC(=O)N(c3cccc(F)c3)C2)cc(OC)c1OC (configuration not stated)	·	·	1%	·	·	4%	·
O=C(/C=C/c1ccc(O)c(O)c1)O[C@@H](C(=O)O)[C@@H](OC(=O)/C=C/c1ccc(O)c(O)c1)C(=O)O	?	1%	·	·	·	·	·
CCNc1ccc(Br)cc(C(=O)/C=C/c2ccc(Cl)cc2)c1=O	2%	32µM*	-20%	?	-15%[11.6 µM]	-4%	-29%
SMILES	APEX1 inh	RECQ1 inh-1	BLM helicase inh	PI5P4K alpha inh	WRN inhibitor	FEN1 inhibitor	RECQ1 inh-2	others
CC(C)(C)C(=O)OCCNc1nc(-c2ccccc2)nc2ccccc12	11%	7.9µM*	-7%	-2	-5%	-20%	-17%	RECQ1 inh conf=2%[114 µM]
CCNc1ncc2nc(-c3cccs3)c(=O)n(CCc3ccccc3)c2n1	-9%	28µM*	-4%	·	·	·	79µM*
COc1ccc(Nc2nc3c(S(=O)(=O)c4ccc(Br)cc4)nnn3c3ccsc23)c(OC)c1	·	·	-10%	·	·	13%	·
O=C(/C=C/c1ccco1)NCC1OCCc2ccccc21 (configuration not stated)	?	?	?	-70*	56µM*	?	6.3µM*
COc1ccc(NC(=O)N2CCc3nc(-c4ccc(OC)cc4C)c4c(c3C2)CO[C@@H](c2ccccc2)C4)cc1	9%[12.4 µM]	i[11.5 µM]	-2%[12.4 µM]	·	·	·	·
CN(C)c1ccc(/C=C/C=C2/SC(=S)N(c3ccccc3)C2=O)cc1	-12%	1.4µM*	-9%	?	?	-9%	·	RECQ1 inh conf=3.5µM*;RECQ1 ADP FP=?
CCCSC1=N/C(=C\c2ccc([N+](=O)[O-])o2)C(=O)S1	22µM*	13µM*	4%	-70*	22µM*	35µM*	?	RECQ1 inh conf=-5%[114 µM]
COc1cccc(C2CN(c3ccc(F)cc3F)N=C2c2cccs2)c1OC (configuration not stated)	-7%	-7%	-5%	-4	-1%	-7%	·
N#C/C(=C\c1coc2ccccc2c1=O)C(N)=S	12%	-16%	-2%	?	-25%	16%	·
COC(=O)c1ccccc1NC(=O)COc1ccccc1C(=O)Nc1ccccc1	·	·	·	·	·	7%	·
